“And” between values parts separate entries of the source, which are not always exact repeats. Equal values may be shown once. Results filed as inconclusive are left out. Where a call stands in place of a potency, no number is given. More than one record can exist for a structure, and the calls need not agree. The source made the active and inactive calls. Unless noted, the call rests on the fitted dose curve; in most records, active means well fitted curve in the direction sought with a large enough effect; inconclusive means small, poorly fitted or top-dose-only effect, or another doubt; inactive means no such curve, though single readings can be large; an effect the other way counts as inactive or inconclusive.
Experiments:
[1] = molecular target: Ubiquitin carboxyl-terminal hydrolase 2 (Homo sapiens) (UniProt O75604); experiment: qHTS Validation Assay for Inhibitors of Ubiquitin-specific Protease USP2a Using CHOP2 as the Reporter (AID 463106); further: potency means the concentration at half of the fitted maximal effect
Summary of the method: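 Readout was coupled fluorescence (Ex 485/Em 531 nm), read 60 min after adding 25 nM final Ub-CHOP2 and 25 nM reporter substrate. Beforehand, 10 nM final USP2 core had 30 min at RT with compound in pH 8.0 buffer. Curves were fitted after normalization to NEM and flagged for artifacts using time-zero reads.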

[2] = molecular target: DNA polymerase III PolC-type (Bacillus subtilis (strain 168)) (UniProt P13267); experiment: qHTS Validation Assay for the Inhibitors of DNA Replication in Gram-Positive Bacteria (AID 485295);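 further: reconstituted holoenzyme with PolC plus beta clamp SSB and primase; PicoGreen fluorescence of double-stranded DNA made on primed circular M13 template; series mostly up to about 57 µM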
Summary of the method: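 First, compound is mixed with the reconstituted replication complex and held at room temperature. Next, circular single-stranded M13Gori with nucleotides starts synthesis. Finally, PicoGreen in EDTA halts the reaction and stains double-stranded product for fluorescence reading.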

[3] = molecular target: Tumor susceptibility gene 101 protein (Homo sapiens) (UniProt Q99816); experiment: qHTS Validation Assay for Iinhibitors of HIV-1 Budding by Blocking the Interaction of PTAP/TSG101 (AID 485342; calls by dose curve)
Summary of the method: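 Binding of a FITC-tagged PTAP-motif peptide (50 nM) to the Tsg101 binding domain (10 uM) is monitored by fluorescence polarization. Compounds are pin-delivered before peptide addition, and incubation runs 20 min at room temperature.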

[4] = molecular target: Beta-2 adrenergic receptor (Homo sapiens) (UniProt P07550); experiment: qHTS validation assay of beta-arrestin-biased ligands of beta2-adrenergic receptor (AID 485366)
Summary of the method: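 Screening used a titration range of up to 46 microM in a beta-arrestin recruitment Tango luciferase assay. Cells in 1% FBS medium were treated 18 hr at 37 degrees C, and luminescence was normalized to %Activity.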

[5] = Quantitative high throughput screen for delayed death inhibitors of the malarial parasite plastid, 96 hour incubation (AID 488745); further: nearly all actives have a fitted effect of over 70% in size; further: potency means the concentration at half of the fitted maximal effect
Summary of the method: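 Luciferase-expressing P. falciparum, infected RBCs 2% Hct/0.1% parasitemia (final); 96 h cpd exposure, 37 C, 5% CO2; RPMI 1640 + 0.5% Albumax, bicarbonate, gentamycin. Readout: luminescence loss = growth inhibition.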

[6] = Quantitative high throughput screen for delayed death inhibitors of the malarial parasite plastid, 48 hour incubation (AID 488752); further: nearly all actives have a fitted effect of over 65% in size; further: potency means the concentration at half of the fitted maximal effect
Summary of the method: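 Luciferase-expressing P. falciparum in RBCs, 2% Hct, 0.1% parasitemia final; RPMI 1640 + 0.5% Albumax; 48 h, 37 C, 5% CO2; luminescence readout, signal drop = growth inhibition.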

[7] = molecular target: Thioredoxin reductase 1, cytoplasmic (Rattus norvegicus) (UniProt O89049); experiment: qHTS Assay for Substrates of Mammalian Selenoprotein Thioredoxin Reductase 1 (TrxR1) (AID 488772);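 further: a drop in NADPH fluorescence below the no-compound background marks a TrxR1 substrate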; further: potency means the concentration at half of the fitted maximal effect
Summary of the method: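 In this dual-purpose format, potential substrates are identified from the first fluorescence read after selenite addition, not from the 8-minute delta. Rat enzyme is preincubated with NADPH and then with compound at ~22 deg C.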

[8] = molecular target: Thioredoxin reductase 1, cytoplasmic (Rattus norvegicus) (UniProt O89049); experiment: qHTS Assay for Inhibitors of Mammalian Selenoprotein Thioredoxin Reductase 1 (TrxR1) (AID 488773); conditions: Potency: inhibition; further: nearly all actives have a fitted effect of over 40% in size; further: potency means the concentration at half of the fitted maximal effect
Summary of the method: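 Inhibition is scored from the loss of NADPH fluorescence between first and last reads of an 8-min kinetic run. Selenite (400 uM) was the substrate, added after 15 min compound preincubation at room temperature.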

[9] = molecular target: Flap endonuclease 1 (Homo sapiens) (UniProt P39748); experiment: qHTS Validation Assay for the Inhibitors of Human Flap endonuclease 1 (FEN1) (AID 488816); further: potency means the concentration at half of the fitted maximal effect
Summary of the method: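 qHTS format: compounds and 10 nM FEN1 incubated 15 min at room temperature before adding 50 nM substrate. Cleavage followed by reads at 0 and 15 min; normalized data fitted to a four-parameter Hill curve.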

[10] = molecular target: M-phase phosphoprotein 8 (Homo sapiens) (UniProt Q99549); experiment: qHTS Validation Assay for Inhibitors for MPP8 Chromodomain Interactions with Methylated Histone Tails (AID 488949); further: nearly all actives have a fitted effect of over 55% in size; further: potency means the concentration at half of the fitted maximal effect
Summary of the method: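 50 nM MPP8 + 50 nM b-H3K9me3 peptide, PBS pH 7.4/0.01% Tween-20, 30 min RT; + cpd 30 min RT; + AlphaScreen donor/Ni-chelate acceptor beads 10 ug/mL final, 30 min dark; luminescence read.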

[11] = molecular target: Chromobox protein homolog 1 (Homo sapiens) (UniProt P83916); experiment: qHTS Validation Assay for Inhibitors of HP1-beta Chromodomain Interactions with Methylated Histone Tails (AID 488953); further: nearly all actives have a fitted effect of over 50% in size; further: potency means the concentration at half of the fitted maximal effect
Summary of the method: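 AlphaScreen proximity readout: streptavidin donor and Ni-chelate acceptor beads, 10 ug/mL final, 30 min dark, RT. Complex of 50 nM HP1-beta and 50 nM b-H3(1-18)K9me3 formed 30 min, then compound-treated 30 min; PBS pH 7.4/0.01% Tween-20.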

[12] = molecular target: Methanococcus maripaludis chaperonin (MmCpn) (UniProt Q6LX38); experiment: High-Throughput Screening for Modulators of Cytosolic Chaperonin Activity: MmCpn Primary Screen (AID 488978);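 further: 50 nM MmCpn enzyme hydrolysing 30 µM ATP at 37 °C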
Summary of the method: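 Steps: chaperonin 50 nM final; add compound, 5 min RT; start with ATP, 30 uM final; hold 10 min at 37C; add ADP Transcreener HTRF reagent, 5 min; read ex 320, em 590 and 665 nm.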

[13] = molecular target: Transient receptor potential cation channel subfamily V member 1 (Homo sapiens) (UniProt Q8NER1); experiment: HTS Assay for Compounds that Act as Enhancers of the Vanilloid Receptor 1 (AID 488979)
Summary of the method: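 Calcium influx kinetics via Fluo-8 (480/520 nm) in TRPV1-expressing cells, 2000/well cultured overnight at 35.5C. Compound-alone read 3 min (agonist phase), followed by EC20 capsaicin challenge for 2 min (enhancer phase).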

[14] = molecular target: D(1A) dopamine receptor (Homo sapiens) (UniProt P21728); experiment: HTS Assay for Allosteric Agonists of the Human D1 Dopamine Receptor: Primary Screen for Agonists (AID 488981)
Summary of the method: (§1)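 Calcium flux in an inducible, force-coupled HEK293 Trex D1 line (overnight at 30 C): agonist mode is the 180 s kinetic read after compound; potentiator mode is the following 180 s read after dopamine at EC20.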

[15] = molecular target: D(1A) dopamine receptor (Homo sapiens) (UniProt P21728); experiment: HTS Assay for Allosteric Agonists of the Human D1 Dopamine Receptor: Primary Screen for Potentiators (AID 488982); further: potency means the concentration at half of the fitted maximal effect
Summary of the method: as §1

[16] = molecular target: Thyrotropin receptor (Homo sapiens) (UniProt P16473); experiment: qHTS Assay for Antagonists of the Thyroid Stimulating Hormone Receptor (AID 488980); further: series mostly up to about 58 µM
Summary of the method: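 Readout is cAMP by HTRF competition between cellular cAMP and cAMP-d2 for a cryptate-labelled antibody. Antagonism was assessed in TSHR-transfected HEK293 cells stimulated with 4 nM TSH (EC80, final) in the presence of RO 20-1724.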

[17] = molecular target: D(1A) dopamine receptor (Homo sapiens) (UniProt P21728); experiment: HTS Assay for Allosteric Agonists of the Human D1 Dopamine Receptor: Primary Screen for Antagonists (AID 488983);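 further: calcium flux response to an EC80 dopamine challenge measured with no-wash dye; nearly all actives have a fitted effect of over 65% in size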; further: potency means the concentration at half of the fitted maximal effect
Summary of the method: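 Calcium flux readout, no-wash dye, inducible HEK293 T-REx D1 line (force-coupled). Compound added after 10 s baseline, 180 s kinetic read; then dopamine at EC80, further 180 s read.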

[18] = molecular target: ATP-dependent 6-phosphofructokinase (Trypanosoma brucei brucei) (UniProt O15648); experiment: qHTS Validation Assay to Find Inhibitors of T. brucei phosphofructokinase (AID 485368); further: potency means the concentration at half of the fitted maximal effect
Summary of the method: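 PFK-generated ADP was measured after 45 min at room temperature using ADP-Glo. The reaction contained 0.5 mM F6P and 0.1 mM ATP.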

[19] = qHTS Validation Assay to Find Inhibitors of Chronic Active B-Cell Receptor Signaling (AID 485345; active means well fitted curve in the direction sought with a large enough effect in the main read-out, with a control signal flat, not every such curve was filed as active)
Summary of the method: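 Read-out: ratio of filter-corrected green (IkappaBalpha fusion) to red (native) luciferase signal in doxycycline-induced TMD8 cells after 4 h at 37C. Titration spanned 46 uM–3 nM; Data were normalised to basal cells and 10 uM MG-132 wells.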

Methanococcus maripaludis chaperonin (MmCpn), sequence (Q6LX38 1-543): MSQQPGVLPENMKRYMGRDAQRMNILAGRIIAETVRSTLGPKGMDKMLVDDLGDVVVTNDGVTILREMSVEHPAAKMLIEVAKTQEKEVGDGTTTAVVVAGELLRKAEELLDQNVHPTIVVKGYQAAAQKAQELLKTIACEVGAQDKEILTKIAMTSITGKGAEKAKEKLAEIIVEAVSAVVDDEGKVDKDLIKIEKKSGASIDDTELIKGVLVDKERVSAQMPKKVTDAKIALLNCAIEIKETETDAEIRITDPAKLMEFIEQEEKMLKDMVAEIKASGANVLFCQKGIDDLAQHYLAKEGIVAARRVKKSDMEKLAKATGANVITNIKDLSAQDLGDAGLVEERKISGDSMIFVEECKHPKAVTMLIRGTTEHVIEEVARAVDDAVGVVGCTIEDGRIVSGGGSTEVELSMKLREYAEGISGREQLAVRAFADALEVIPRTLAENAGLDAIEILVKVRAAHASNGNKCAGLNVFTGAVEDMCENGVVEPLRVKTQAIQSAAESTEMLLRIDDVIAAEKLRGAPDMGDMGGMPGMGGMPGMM
DNA polymerase III PolC-type (Bacillus subtilis (strain 168)), sequence (P13267 whole entry, looked up): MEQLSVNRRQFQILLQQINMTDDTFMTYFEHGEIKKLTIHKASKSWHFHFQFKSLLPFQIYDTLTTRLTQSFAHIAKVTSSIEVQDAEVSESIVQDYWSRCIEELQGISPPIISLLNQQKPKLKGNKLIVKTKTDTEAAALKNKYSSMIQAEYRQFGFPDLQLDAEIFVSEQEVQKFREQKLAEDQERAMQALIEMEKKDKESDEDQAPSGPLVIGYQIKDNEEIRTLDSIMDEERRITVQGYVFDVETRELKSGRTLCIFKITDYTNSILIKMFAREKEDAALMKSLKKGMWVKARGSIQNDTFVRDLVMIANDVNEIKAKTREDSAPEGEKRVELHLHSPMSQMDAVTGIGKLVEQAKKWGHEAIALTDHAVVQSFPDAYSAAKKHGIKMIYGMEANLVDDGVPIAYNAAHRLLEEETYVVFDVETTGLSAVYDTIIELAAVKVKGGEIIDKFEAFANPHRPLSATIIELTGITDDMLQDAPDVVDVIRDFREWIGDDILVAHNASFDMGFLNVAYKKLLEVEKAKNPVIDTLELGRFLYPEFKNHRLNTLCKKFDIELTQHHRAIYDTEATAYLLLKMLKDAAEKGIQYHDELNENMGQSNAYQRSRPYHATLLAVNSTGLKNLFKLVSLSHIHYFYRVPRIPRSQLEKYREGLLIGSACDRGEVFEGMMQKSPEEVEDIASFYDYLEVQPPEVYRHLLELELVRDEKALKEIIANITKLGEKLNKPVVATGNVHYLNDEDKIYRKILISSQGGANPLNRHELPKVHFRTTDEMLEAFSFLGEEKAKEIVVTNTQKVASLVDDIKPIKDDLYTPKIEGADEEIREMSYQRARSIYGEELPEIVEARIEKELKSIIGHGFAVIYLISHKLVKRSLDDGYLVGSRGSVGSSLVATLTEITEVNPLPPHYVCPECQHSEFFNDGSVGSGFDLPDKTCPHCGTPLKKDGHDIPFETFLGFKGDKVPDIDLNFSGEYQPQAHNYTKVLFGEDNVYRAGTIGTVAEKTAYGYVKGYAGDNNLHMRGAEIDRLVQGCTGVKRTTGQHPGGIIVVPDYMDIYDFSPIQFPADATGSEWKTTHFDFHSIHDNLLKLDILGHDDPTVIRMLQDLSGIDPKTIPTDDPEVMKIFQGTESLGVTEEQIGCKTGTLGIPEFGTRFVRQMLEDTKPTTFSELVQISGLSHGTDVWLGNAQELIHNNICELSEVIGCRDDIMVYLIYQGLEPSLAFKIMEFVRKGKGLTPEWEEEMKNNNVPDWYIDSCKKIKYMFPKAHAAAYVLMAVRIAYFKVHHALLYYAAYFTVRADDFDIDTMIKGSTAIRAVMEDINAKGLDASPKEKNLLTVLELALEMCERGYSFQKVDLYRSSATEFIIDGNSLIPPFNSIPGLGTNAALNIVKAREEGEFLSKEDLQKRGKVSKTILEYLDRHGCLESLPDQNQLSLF
M-phase phosphoprotein 8 (Homo sapiens), sequence (Q99549 whole entry, looked up): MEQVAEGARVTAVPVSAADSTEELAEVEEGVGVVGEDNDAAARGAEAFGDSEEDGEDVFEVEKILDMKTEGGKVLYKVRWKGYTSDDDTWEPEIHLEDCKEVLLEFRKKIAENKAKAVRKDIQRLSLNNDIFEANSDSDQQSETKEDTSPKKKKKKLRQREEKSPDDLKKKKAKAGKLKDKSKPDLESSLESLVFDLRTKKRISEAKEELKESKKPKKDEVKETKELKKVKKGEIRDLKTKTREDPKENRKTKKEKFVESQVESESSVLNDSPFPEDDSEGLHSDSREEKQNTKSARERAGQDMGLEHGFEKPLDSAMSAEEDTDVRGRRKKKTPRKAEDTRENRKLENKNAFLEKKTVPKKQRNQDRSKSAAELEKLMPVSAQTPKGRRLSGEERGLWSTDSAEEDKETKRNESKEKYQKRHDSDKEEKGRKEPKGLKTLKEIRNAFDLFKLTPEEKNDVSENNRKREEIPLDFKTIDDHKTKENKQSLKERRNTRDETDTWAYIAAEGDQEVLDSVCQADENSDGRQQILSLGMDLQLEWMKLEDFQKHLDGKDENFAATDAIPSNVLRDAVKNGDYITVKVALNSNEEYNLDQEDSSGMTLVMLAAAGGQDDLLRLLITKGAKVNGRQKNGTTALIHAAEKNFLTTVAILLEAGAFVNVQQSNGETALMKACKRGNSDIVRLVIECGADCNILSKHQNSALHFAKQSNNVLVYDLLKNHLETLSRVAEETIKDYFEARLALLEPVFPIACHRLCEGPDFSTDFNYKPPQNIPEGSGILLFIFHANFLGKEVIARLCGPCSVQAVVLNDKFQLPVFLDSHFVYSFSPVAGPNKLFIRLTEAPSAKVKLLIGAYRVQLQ
Thioredoxin reductase 1, cytoplasmic (Rattus norvegicus), sequence (O89049 whole entry, looked up): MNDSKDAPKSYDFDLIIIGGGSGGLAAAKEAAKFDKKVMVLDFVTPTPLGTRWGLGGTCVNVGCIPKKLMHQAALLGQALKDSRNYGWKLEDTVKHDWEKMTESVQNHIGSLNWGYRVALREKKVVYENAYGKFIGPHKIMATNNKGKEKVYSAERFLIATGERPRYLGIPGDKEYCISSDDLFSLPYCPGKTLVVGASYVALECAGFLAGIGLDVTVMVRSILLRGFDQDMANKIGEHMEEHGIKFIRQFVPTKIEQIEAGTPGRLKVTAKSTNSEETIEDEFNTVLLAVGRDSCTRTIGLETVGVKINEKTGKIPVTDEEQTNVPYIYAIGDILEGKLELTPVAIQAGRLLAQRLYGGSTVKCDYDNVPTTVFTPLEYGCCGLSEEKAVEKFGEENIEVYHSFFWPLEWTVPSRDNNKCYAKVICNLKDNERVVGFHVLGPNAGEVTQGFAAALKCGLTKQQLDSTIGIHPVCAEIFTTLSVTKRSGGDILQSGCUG
Ubiquitin carboxyl-terminal hydrolase 2 (Homo sapiens), sequence (O75604 whole entry, looked up): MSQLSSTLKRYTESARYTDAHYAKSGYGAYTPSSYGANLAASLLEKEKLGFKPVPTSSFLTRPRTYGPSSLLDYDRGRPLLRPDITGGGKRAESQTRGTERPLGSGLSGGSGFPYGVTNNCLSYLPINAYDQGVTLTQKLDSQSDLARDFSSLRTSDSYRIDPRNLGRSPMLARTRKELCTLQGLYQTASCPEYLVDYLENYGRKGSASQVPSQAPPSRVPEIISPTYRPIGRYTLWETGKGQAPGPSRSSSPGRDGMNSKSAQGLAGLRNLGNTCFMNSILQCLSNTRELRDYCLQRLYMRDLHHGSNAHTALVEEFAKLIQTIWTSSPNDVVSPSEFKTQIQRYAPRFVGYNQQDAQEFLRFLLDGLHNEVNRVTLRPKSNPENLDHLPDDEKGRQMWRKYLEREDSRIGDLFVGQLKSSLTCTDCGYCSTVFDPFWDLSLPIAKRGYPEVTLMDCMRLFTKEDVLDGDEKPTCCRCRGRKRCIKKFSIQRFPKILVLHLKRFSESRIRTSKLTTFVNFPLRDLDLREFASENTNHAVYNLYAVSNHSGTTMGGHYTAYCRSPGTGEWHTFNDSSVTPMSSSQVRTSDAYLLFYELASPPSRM
ATP-dependent 6-phosphofructokinase (Trypanosoma brucei brucei), sequence (O15648 whole entry, looked up): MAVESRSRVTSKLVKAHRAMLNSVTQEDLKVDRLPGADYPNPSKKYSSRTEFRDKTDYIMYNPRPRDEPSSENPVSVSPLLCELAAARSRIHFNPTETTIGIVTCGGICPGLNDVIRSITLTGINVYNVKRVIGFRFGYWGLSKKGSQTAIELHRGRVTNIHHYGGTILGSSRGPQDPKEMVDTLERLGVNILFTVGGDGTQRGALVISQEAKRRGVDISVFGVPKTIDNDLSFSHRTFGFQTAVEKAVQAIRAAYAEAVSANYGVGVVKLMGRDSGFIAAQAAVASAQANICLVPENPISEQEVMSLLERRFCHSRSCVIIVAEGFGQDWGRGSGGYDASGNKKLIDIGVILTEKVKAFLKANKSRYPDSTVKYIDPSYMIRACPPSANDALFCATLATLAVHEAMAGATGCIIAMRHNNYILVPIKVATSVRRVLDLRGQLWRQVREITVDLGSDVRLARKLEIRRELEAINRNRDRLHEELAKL
D(1A) dopamine receptor (Homo sapiens), sequence (P21728 whole entry, looked up): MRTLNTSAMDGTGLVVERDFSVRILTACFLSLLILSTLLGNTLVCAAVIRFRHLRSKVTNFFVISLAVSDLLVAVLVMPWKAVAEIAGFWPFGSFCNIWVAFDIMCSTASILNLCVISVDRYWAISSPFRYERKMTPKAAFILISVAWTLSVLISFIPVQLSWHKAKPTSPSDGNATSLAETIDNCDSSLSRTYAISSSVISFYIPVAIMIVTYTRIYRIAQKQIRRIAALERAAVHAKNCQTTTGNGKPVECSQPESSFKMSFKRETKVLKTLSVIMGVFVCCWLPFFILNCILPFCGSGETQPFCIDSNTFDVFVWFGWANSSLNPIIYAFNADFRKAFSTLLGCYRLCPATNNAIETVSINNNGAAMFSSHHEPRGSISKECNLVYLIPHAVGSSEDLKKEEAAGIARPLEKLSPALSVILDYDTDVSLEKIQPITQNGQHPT

Compound	Potency [1]	Potency [2]	outcome [3]	outcome [4]	Potency [5]	Potency [6]	Potency [7]	Potency [8]	Potency [9]	Potency [10]	Potency [11]	outcome [12]	outcome [13]	Potency [14]	Potency [15]	outcome [16]	Potency [17]	Potency [18]	outcome [19]
Fc1ccc(C(OCCCc2cnc[nH]2)c2ccc(F)cc2)cc1	inactive	inactive	inactive	inactive	2.62 µM (active)	6.57 µM (active)	inactive	inactive	inactive	50.1 µM (active)	39.8 µM (active)	inactive	inactive	inactive	inactive	–	–	–	–
COC(=O)c1c(C)[nH]c(C)c1C(=O)c1ccccc1Cc1ccccc1	inactive	inactive	inactive	inactive	–	9.28 µM (active)	inactive	inactive	inactive	39.8 µM (active) and inactive	44.7 µM (active)	inactive	inactive	inactive	inactive	inactive	–	–	–
Cc1ccccc1CNc1ncnc2c1ncn2C1OC(CO)C(O)C1O (stereo not drawn)	inactive	inactive	inactive	inactive	inactive	inactive	inactive	inactive	inactive	inactive	inactive	inactive	inactive	–	–	inactive	inactive	–	–
NC[C@@H]1O[C@H](C23CC4CC(CC(C4)C2)C3)Cc2c1ccc(O)c2O	inactive	inactive	inactive	inactive	3.29 µM (active)	3.7 µM (active)	inactive	inactive	inactive	20 µM (active) and inactive	–	inactive	–	–	inactive	–	–	–	–
CN(C)c1nc(N)c(C(=O)N=C(N)N)nc1Cl	inactive	inactive	inactive	inactive	–	inactive	inactive	inactive	inactive	inactive	inactive	inactive	inactive	inactive	inactive	inactive	inactive	–	–
COc1ccc(NC(=O)/C=C/c2ccc(Cl)cc2)cc1	inactive	inactive	inactive	inactive	–	–	inactive	inactive	inactive	inactive	–	inactive	inactive	inactive	inactive	–	inactive	inactive	–
Oc1cc(O)cc(/C=C/c2ccc(O)c(O)c2)c1	inactive	inactive	inactive	inactive	–	–	inactive	–	–	39.8 µM (active)	44.7 µM (active)	inactive	inactive	inactive	0.58 µM (active)	inactive	–	3.79 µM (active)	–
O=[N+]([O-])c1ccc(CSc2ncnc3c2ncn3[C@@H]2O[C@H](CO)[C@@H](O)[C@H]2O)cc1	inactive	inactive	inactive	inactive	–	–	inactive	inactive	inactive	inactive	inactive	inactive	–	–	inactive	–	inactive	15.1 µM (active)	–
CCCC1(C)C(C#N)(C#N)C1(C#N)C#N	inactive	inactive	inactive	inactive	–	–	inactive	10.6 µM (active)	inactive	inactive	inactive	inactive	–	inactive	–	–	inactive	inactive	–
OC[C@H]1O[C@@H](n2cnc3c(Nc4ccccc4)ncnc32)[C@H](O)[C@@H]1O	inactive	inactive	inactive	inactive	–	–	inactive	inactive	inactive	inactive	0.006 µM (active)	inactive	–	–	–	–	inactive	–	–
O=C1C(SCCO)=C(SCCO)C(=O)c2ccccc21	inactive	inactive	inactive	inactive	–	–	16.8 µM (active)	26.7 µM (active)	–	inactive	10 µM (active)	inactive	inactive	inactive	–	inactive	11.2 µM (active)	12 µM (active)	–
OCC1O[C@H]([S-])[C@H](O)[C@@H](O)[C@@H]1O.[Au+] (stereo partly drawn)	18.5 µM (active)	inactive	inactive	inactive	–	–	inactive	0.0752 µM (active)	1.5 µM (active)	1.5 µM (active)	2 µM (active)	inactive	–	inactive	–	–	inactive	2.69 µM (active)	–
O=c1[nH]c2cc(C(F)(F)F)ccc2n1-c1cc(C(F)(F)F)ccc1O	inactive	inactive	inactive	inactive	–	–	–	inactive	inactive	inactive	–	inactive	inactive	–	inactive	inactive	–	inactive	–
CSc1ccccc1N1CCN(CCCCCC(=O)NC2CCCc3ccccc32)CC1 (stereo not drawn)	inactive	inactive	inactive	inactive	–	–	inactive	inactive	inactive	inactive	50.1 µM (active)	inactive	–	inactive	inactive	–	2 µM (active)	inactive	–
COc1ccccc1N1CCN(CCN(C(=O)c2ccc(I)cc2)c2ccccn2)CC1	inactive	inactive	inactive	inactive	–	–	inactive	inactive	–	inactive	–	inactive	–	inactive	inactive	–	5.62 µM (active)	inactive	–
OCC1O[C@H](O)C(Cl)C(O)C1O (stereo partly drawn)	inactive	inactive	inactive	inactive	inactive	inactive	inactive	inactive	inactive	inactive	inactive	inactive	inactive	inactive	inactive	inactive	–	–	–
CC12C(=O)OC(=O)C1(C)C1CCC2O1 (stereo not drawn)	inactive	inactive	inactive	inactive	3.29 µM (active)	4.15 µM (active)	inactive	inactive	–	inactive	inactive	inactive	inactive	inactive	inactive	–	inactive	–	–
Cc1ccc(S(=O)(=O)/C=C/C#N)cc1	inactive	inactive	inactive	inactive	–	–	inactive	0.238 µM (active)	inactive	inactive	39.8 µM (active)	inactive	–	inactive	inactive	–	12.6 µM (active)	–	–
Nc1ncnc2c1c(I)cn2[C@@H]1C[C@H](N)[C@@H](O)[C@H]1O	inactive	inactive	inactive	inactive	–	–	inactive	inactive	inactive	inactive	inactive	inactive	–	inactive	–	–	inactive	–	–
C=CC(=O)c1ccc(CCCCCC)cc1	inactive	inactive	inactive	inactive	–	–	inactive	15 µM (active)	inactive	inactive	–	inactive	–	–	–	–	–	–	–
CCOC(=O)C1=C(C)NC(C)=C(C(=O)OCC)C1c1c(F)c(F)c(F)c(F)c1F	inactive	inactive	inactive	inactive	–	–	inactive	inactive	–	inactive	inactive	inactive	–	–	–	–	–	–	–
O=[N+]([O-])c1ccc2c(c1)S(=O)(=O)C=C2	inactive	inactive	inactive	inactive	–	–	inactive	2.12 µM (active)	inactive	inactive	–	inactive	–	inactive	inactive	–	inactive	–	–
Oc1cc2c(cc1O)CN(C(=S)NCCc1ccc(Cl)cc1)CCC2	inactive	inactive	inactive	inactive	–	–	inactive	–	–	39.8 µM (active) and inactive	44.7 µM (active)	inactive	inactive	inactive	inactive	inactive	2 µM (active)	–	–
O=C(O)CC1CCCc2ccccc2C1O (stereo not drawn)	inactive	–	inactive	inactive	inactive	inactive	–	inactive	inactive	inactive	–	inactive	inactive	inactive	inactive	inactive	inactive	inactive	inactive
CN(C)c1ccc(/C=C2\C(=O)Nc3ccccc32)cc1	inactive	inactive	inactive	inactive	–	–	–	–	–	28.2 µM (active) and 10.6 µM (active)	28.2 µM (active)	inactive	inactive	inactive	inactive	–	inactive	–	–

Source: PubChem BioAssay (NCATS)
